This passage reports growth results from PubChem BioAssay (NCI).

The structures appear in SMILES notation. Compounds without any hit were thinned out: in the full panel of roughly 83,000, 20% have a hit.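 Interpretation: 100, growth as untreated; towards 0, rising growth inhibition; 0, no net growth; 0 to -100, cell death. Compounds scoring below 10 were considered active.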 Unmarked numbers belong to inactive results. Activity calls are given as the source filed them.

Test systems include DU-145 prostate; K-562 leukemia; MALME-3M melanoma; MDA-MB-231 breast; RXF 393 renal; SF-268 CNS; SF-295 CNS; SF-539 CNS; UACC-257 melanoma; M14 melanoma; HCT-15 colon; HT29 colon; SNB-75 CNS; SNB-19 CNS; U251 CNS; SK-MEL-5 melanoma; UACC-62 melanoma; LOX IMVI melanoma; SK-MEL-28 melanoma; PC-3 prostate.
Common to all, as to assay: NCI-60 one-dose screen, 48 h (100 = growth as untreated, 0 = no growth, -100 = all killed)
Holding throughout (settings): 10 µM

As for `CCN1C(=O)CC(SC2CC(=O)N(CC)C2=O)C1=O` (configuration not stated), the growth is 101% in the test on DU-145 prostate; 82.7% in the test with K-562 leukemia; 97.6% in the test on MALME-3M melanoma; 105% in the test with MDA-MB-231 breast; 111% in the test on RXF 393 renal; 96.1% in the test on SF-268 CNS. In addition, the growth was 106% with SF-295 CNS; 100% in the test with SF-539 CNS; 100% with UACC-257 melanoma; 97.6% with M14 melanoma; 105% with HCT-15 colon; 79.7% in the test with HT29 colon. The growth with SNB-75 CNS was 97.4%; in the test with SNB-19 CNS, 95.7%; in the test with U251 CNS, 102%; in the test on SK-MEL-5 melanoma, 104%; with UACC-62 melanoma, 102%; in the test on LOX IMVI melanoma it was 95.2%. Also, the growth in the test with SK-MEL-28 melanoma is 112%.
In the case of `CC(=O)OC/C=C(/C)C[P+](c1ccccc1)(c1ccccc1)c1ccccc1`, the growth in the test on DU-145 prostate is 58.3%; in the test with K-562 leukemia, 28.4%; with MALME-3M melanoma, 61.7%; in the test with MDA-MB-231 breast, 75.2%; in the test with RXF 393 renal, 98%; in the test on SF-268 CNS, 76.7%. The growth was 41.6% in the test on SF-295 CNS; 64.2% in the test on SF-539 CNS; 69.7% in the test on UACC-257 melanoma; 46.6% in the test on M14 melanoma; 73.3% with HCT-15 colon; 59.8% in the test on HT29 colon. Also, the growth in the test on SNB-75 CNS is 76.8%; in the test with SNB-19 CNS, 47%; in the test on U251 CNS, 35.8%; with PC-3 prostate, 41.3%; in the test with SK-MEL-5 melanoma, 43.1%; with LOX IMVI melanoma it was 55.2%. Further, the growth with SK-MEL-28 melanoma is 69%.
For `Cc1ccc(Cl)cc1NC(=O)CCl`, the growth in the test on DU-145 prostate is 99.8%; in the test with K-562 leukemia, 39%; in the test with MALME-3M melanoma, 82.1%; with MDA-MB-231 breast, 98.5%; with RXF 393 renal, 91.8%; in the test with SF-268 CNS it was 79.3%. The growth in the test on SF-295 CNS was 104%; in the test with SF-539 CNS, 102%; in the test on UACC-257 melanoma it was 85.8%; in the test with M14 melanoma, 62.7%; in the test on HCT-15 colon, 67.2%; in the test on HT29 colon it was 82.9%. The growth in the test with SNB-75 CNS was 85.6%; in the test on SNB-19 CNS, 82.2%; with U251 CNS it was 67.5%; in the test on PC-3 prostate, 81.2%; in the test with SK-MEL-5 melanoma, 58.1%; in the test with LOX IMVI melanoma, 42.2%. In addition, in the test with SK-MEL-28 melanoma, the growth was 98.5%.
In the case of `c1ccc2c(c1)Cc1ccccc1N2CCN1CCCCC1`, the growth with DU-145 prostate is 104%; in the test on K-562 leukemia, 91.5%; in the test on MALME-3M melanoma it was 111%; in the test with MDA-MB-231 breast, 81.5%; in the test on RXF 393 renal, 110%; in the test with SF-268 CNS it was 99%. Besides, the growth in the test on SF-295 CNS is 92.5%; in the test on SF-539 CNS it was 94.9%; in the test on UACC-257 melanoma it was 102%; in the test with M14 melanoma, 86.1%; in the test on HCT-15 colon it was 94.2%; in the test with HT29 colon, 74.4%. The growth with SNB-75 CNS is 94.7%; in the test on SNB-19 CNS, 90.6%; with U251 CNS, 90.1%; with PC-3 prostate, 82.7%; with SK-MEL-5 melanoma, 95.5%; with LOX IMVI melanoma, 87.8%. For the same compound, the growth with SK-MEL-28 melanoma was 110%.
For `COc1ccc(N=Nc2cc(OC)c(OC)c(OC)c2)cc1`, the growth in the test on DU-145 prostate is 97.3%; with K-562 leukemia, 69.4%; with MALME-3M melanoma, 77.9%; with MDA-MB-231 breast, 89.4%; in the test on RXF 393 renal, 86%; in the test with SF-268 CNS, 91.3%. Also, the growth in the test with SF-295 CNS was 83.6%; in the test with SF-539 CNS, 82.6%; with UACC-257 melanoma, 84.9%; in the test on M14 melanoma, 74.3%; in the test with HCT-15 colon it was 82%; in the test on HT29 colon it was 69.1%. Besides, the growth in the test on SNB-75 CNS is 78.7%; in the test on SNB-19 CNS it was 89%; with U251 CNS, 79.5%; in the test on PC-3 prostate it was 67.2%; in the test with SK-MEL-5 melanoma, 80%; in the test on LOX IMVI melanoma, 79%. For the same compound, the growth with SK-MEL-28 melanoma is 92%.
Consider `O=C(CNc1nnc(-c2cccnc2SCc2ccccc2)s1)Nc1nc(Cl)cc(Cl)n1`, for which the growth with DU-145 prostate is 100%; in the test with K-562 leukemia it was 109%; in the test on MALME-3M melanoma, 98.8%; with MDA-MB-231 breast, 104%; with RXF 393 renal it was 124%; with SF-268 CNS, 91.5%. Also, the growth is 103% in the test on SF-295 CNS; 110% in the test with SF-539 CNS; 157% in the test with UACC-257 melanoma; 106% in the test with M14 melanoma; 108% with HCT-15 colon; 123% in the test with HT29 colon. For the same compound, the growth is 74.1% in the test on SNB-75 CNS; 103% with SNB-19 CNS; 119% in the test on U251 CNS; 112% in the test on PC-3 prostate; 113% in the test on SK-MEL-5 melanoma; 105% in the test on LOX IMVI melanoma. In addition, the growth with SK-MEL-28 melanoma is 110%.
With `Clc1ccc(C2=NN=C3C(Cc4ccccc4)=Nc4ccccc4N3C2)cc1`, the growth in the test with DU-145 prostate was 70.1%; in the test with K-562 leukemia, 30.1%; with MALME-3M melanoma, 95.5%; with MDA-MB-231 breast, 68.9%; in the test with RXF 393 renal, 82.1%; in the test on SF-268 CNS, 66.7%. The growth is 86.3% in the test with SF-295 CNS; 105% in the test on SF-539 CNS; 104% with UACC-257 melanoma; 75.8% with M14 melanoma; 68.6% in the test on HCT-15 colon; 84.6% in the test on HT29 colon. Moreover, the growth was 98.5% with SNB-75 CNS; 93.3% in the test on SNB-19 CNS; 62.1% with U251 CNS; 65.1% in the test with PC-3 prostate; 80.3% in the test with SK-MEL-5 melanoma; 65.2% in the test on LOX IMVI melanoma. In the test on SK-MEL-28 melanoma, the growth was 83.4%.
Turning to `CCN(CC)CCOC(=O)c1cc(OCc2ccccc2)c(OCc2ccccc2)c(OCc2ccccc2)c1`, the growth was 64.6% with DU-145 prostate; 0.819% (active) with K-562 leukemia; 54% in the test with MALME-3M melanoma; 16% in the test on MDA-MB-231 breast; 47% in the test with RXF 393 renal; 59.3% with SF-268 CNS. The growth is 84.5% in the test on SF-295 CNS; 81.1% in the test with SF-539 CNS; 73.8% in the test on UACC-257 melanoma; 18.4% in the test on M14 melanoma; 13.1% in the test on HCT-15 colon; 7.14% (active) in the test with HT29 colon. Also, the growth in the test with SNB-75 CNS was 72.1%; in the test with SNB-19 CNS, 56.9%; with U251 CNS, 18.3%; with PC-3 prostate it was 49.6%; in the test with SK-MEL-5 melanoma, 63.3%; in the test with LOX IMVI melanoma, -16.9% (active). Further, in the test on SK-MEL-28 melanoma, the growth was 63.2%.
